Source: PubChem BioAssay (National Center for Advancing Translational Sciences (NCATS))
NS1 function inh = qHTS Assay for Inhibitors of Influenza NS1 Protein Function; Potency, µM (highest dose often 46.1 µM), inactives show at the highest dose activity, positive = more growth; hit rate 0.4% among 270,000; AID 2326, 2010; calls by dose curve; further: actives are rising curves; nearly all actives have a fitted effect of over 50% in size
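A cell-based growth assay was used: compounds that relieve NS1-induced slow growth of budding yeast raise OD600. Assay medium was yeast nitrogen base with ammonium sulphate and -URA supplement, pH 6.0, with 2% galactose.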
RE007 growth inh = qHTS Assay for Inhibitors of the HIV-1 protein Vpr; Potency, µM (titrated, usually from 92.2 µM), for the others: top-dose activity change, negative = less growth, usual class: inhibitors; S. pombe RE007 Vpr strain, BacTiter-Glo ATP luminescence, 24 h; hit rate 0.21% among 360,000; active means well fitted falling curve with a large enough effect; inconclusive means small, poorly fitted or top-dose-only effect; inactive means no such curve, though single readings can be large or run the other way; further: on the % scale 0 is the no-effect control and ±100 the full control effect; nearly all actives have a fitted effect of over 50% in size
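Fission yeast strain RE007, carrying one chromosomally integrated HIV-1 vpr copy, was seeded at OD 0.01 in PMG+AL medium with 23 nL pinned compound. After 24 h at 30 °C and 99% humidity, viability was read by BacTiter-Glo luminescence.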
Pf growth 96h = Primary qHTS for delayed death inhibitors of the malarial parasite plastid, 96 hour incubation; P. falciparum luciferase reporter growth, 96 h; Potency, µM (top dose mostly 28.7 µM), for inactives: top-dose activity change, negative = inhibition, usual class: inhibitors; hit rate 6.9% among 320,000; further: on the % scale 0 is the no-effect control and ±100 the full control effect
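P. falciparum expressing integrated firefly luciferase, in erythrocytes at 2% hematocrit, 0.05% parasitemia, incubated with compounds 96 h at 37 C, 5% CO2. Growth inhibition read as loss of luminescence; two-generation exposure targets delayed-death apicoplast inhibitors.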
SARS PLpro yeast = qHTS of Yeast-based Assay for SARS-CoV PLP; S. cerevisiae expressing SARS-CoV PLpro, growth rescue; Potency, µM (titrated, usually from 32.9 µM), inactives show top-dose activity, positive = growth rescue, hits mostly activators; hit rate 0.19% among 330,000; AID 485353, 2010; calls by dose curve; further: 0% is about no effect; nearly all actives have a fitted effect of over 55% in size
Pf growth 48h = Primary qHTS for delayed death inhibitors of the malarial parasite plastid, 48 hour incubation. AID 504832, 2011. hit rate 5.9% among 310,000. Potency, µM (doses to about 28.7 µM), for the others: at the highest dose activity change, negative = inhibition, hits mostly inhibitors. P. falciparum luciferase growth in erythrocytes, 48 h; further: on the % scale 0 is the no-effect control and ±100 the full control effect
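Growth was read as firefly luciferase luminescence after a 48 h, 37 C, 5% CO2 exposure of compounds to reporter-bearing P. falciparum cultures (0.1% parasitemia, 2% hematocrit final) in Albumax-supplemented RPMI 1640.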
Numbers without * were called inactive; ? = inconclusive; nt = no result shown; [ ] = dose if it differs, or a comment. Only some compounds are listed: those with a hit (about 9.5% of all), similar ones and a draw of the others. Unless noted, the call rests on the fitted dose curve; in most records, active means well fitted inhibition curve with a large enough effect; inconclusive means small, poorly fitted or top-dose-only effect, or another doubt; inactive means no such curve, though single readings can be large or run the other way. Potency means the concentration at half of the fitted maximal effect.

SMILES	NS1 function inh	RE007 growth inh	Pf growth 96h	SARS PLpro yeast	Pf growth 48h
O=C(Nc1ccccc1Br)C1CCCN1S(=O)(=O)c1cccc2nsnc12 (configuration not stated)	3%	0%	?	-6%	-2%
Cc1ccc(N(CCC#N)C(=O)COC(=O)c2ccccc2SCC(=O)N2CCCC2)cc1	nt	-14%	?	nt	?
S=C1SCN(C2CCCCCCCCCCC2)CN1C1CCCCCCCCCCC1	-6%	nt	nt	nt	nt
COc1ccccc1C1CC(c2ccccc2)=NN1C(=O)c1ccccc1 (configuration not stated)	-8%	-12%	1%	-5%	0.37µM*
CCOc1cccc(CN2CCN(CCc3ccccc3)C(CCO)C2)c1O (configuration not stated)	0%	-7%	17%	1%	?
Cc1ccc(COC[C@H](CC(C)C)N2CCN(C(=O)c3cccc(C(F)(F)F)c3)CCC2=O)cc1	nt	-7%	nt	nt	nt
O=C(Nc1ccc(F)cc1)c1ccc(NC(=O)C2CCCO2)cc1 (configuration not stated)	5%	2%	1.9µM*	2%	33%
COc1ccc(CNc2nc3ccccc3n2C)c(O)c1	?	-24%	-7%	-1%	0%
COCCN(CCOC)C(=O)c1sc2nc(-c3ccccc3)cn2c1C	-1%	0%	32%	-2%	1%
O=C(CCn1c(=S)oc2ccccc21)Nc1cccc(F)c1	nt	0%	-11%	1%	-28%
Cc1cccc(OCC(=O)Nc2ccccc2N2CCCC2)c1C	nt	6%	?	-37%	?
Cc1nc(SCc2ccc(C#N)cc2)n[nH]1	19%	0%	13µM*	2%	6%
COc1ccc(Nc2cc(C)nc3ccc(C)cc23)cc1	nt	9%	nt	nt	nt
C[C@@]12C(=O)OC(=O)[C@]1(C)C1CCC2O1	nt	5%	1.9µM*	nt	2.9µM*
CCC(=O)N1CCc2cc(S(=O)(=O)N3CCN(c4cc(Cl)ccc4C)CC3)ccc21	10%	11%	5.2µM*	-2%	-15%
CCCNC(=O)C1(C)CCN(C(=O)c2oc3ccccc3c2C)C1 (configuration not stated)	nt	-7%[18.4 µM]	nt	nt	nt
CN(CCCCCCCCC(=O)/C=N/O)Cc1ccccc1	0%	13%	2.6µM*	-5%	nt
COCCN1C[C@@H](CO)O[C@@H](n2cnc3c(NCCN(C)C)ncnc32)C1	nt	5%	nt	nt	nt
C#CCNC(=O)C[C@@H]1C[C@@]2(C(=O)OCC)CCCC=C2N(Cc2ccc3c(c2)OCO3)C1=O	nt	17%	nt	nt	nt
CCN1C(=O)S/C(=C/c2c(OCc3ccc(C(=O)O)cc3)ccc3ccccc23)C1=O	-21%	-11%	6.6µM*	-74%	?
Cc1cc(NC(=O)c2cc(-c3ccccn3)nc3c(Cl)cccc23)no1	11%	2%	2.1µM*	2%	-4%
CCOC(=O)CC(=O)CSc1nc2cc(C)ccc2cc1C	20%	-15%	13µM*	-4%	?
CCN1C(=O)[C@H]2[C@@H](c3ccc(OC)cc3)N[C@]3(CCCN(CC4CCCCC4)C3=O)[C@H]2C1=O	nt	0%	nt	nt	nt
CC(C)NC(=O)CN1CCN(C(=O)c2ccc3oc(CCCc4ccccc4)nc3c2)CC1	-12%	7%	21%	-1%	-29%
Cc1ccccc1Nc1c(-c2ccccn2)nc2ccccn12	nt	-14%	-17%	-25%	2.6µM*
SMILES	NS1 function inh	RE007 growth inh	Pf growth 96h	SARS PLpro yeast	Pf growth 48h
[Cl][Pd][Cl].[S-]C1=C2N=CN[C-]2[NH+]=C[N-]1.[S-]c1ncnc2[nH]cnc12	-11%	nt	nt	nt	nt
O=C(C1=C[C@@H](c2ccc(Br)cc2)C[C@@H](OCCCCO)O1)N1CCN(Cc2ccccc2)CC1	-4%	3%	12µM*	-1%	8.3µM*
C[C@H]1C[C@H]2[C@H]3CCC4=CC(=O)C=C[C@@]4(C)[C@]3(F)[C@H](O)C[C@]2(C)[C@@]1(O)C(=O)COP(=O)(O)O	-3%	nt	nt	nt	nt
COC(=O)[C@]12CCCCC=C1N(CCC1=CCCCC1)C(=O)[C@H](CC(=O)NCC13CC4CC(CC(C4)C1)C3)C2	nt	4%	nt	nt	nt
Cc1ccc(C2CC2c2n[nH]c(=S)n2-c2ccc(C)cc2)cc1 (configuration not stated)	12%	-9%	nt	?	-1%
O=C(CCC(=O)Nc1ccccc1Cl)NNC(=S)Nc1ccccc1C(F)(F)F	8%	23%	2.1µM*	-6%	18%
O=C(Cc1ccc([N+](=O)[O-])cc1)N/N=C/c1ccc([N+](=O)[O-])o1	10%	-8%	?	0%	?
Cc1ccc(O)c(C(=O)c2cc(C#N)c(=O)n(-c3c(C)n(C)n(-c4ccccc4)c3=O)c2)c1	2%	8%	-12%	2%	-1%
CC(NC(=O)/C=C/c1ccco1)c1nc2ccccc2n1Cc1cccc(Cl)c1 (configuration not stated)	12%	0%	?	-4%	13µM*
CN(C)c1nc(OCCNC(=O)COc2ccc(Cl)cc2Cl)nc(N2CCCCC2)n1	-52%	5%	2.6µM*	7%	?
COc1ccc(NC(=O)c2cc(-c3ccccn3)nc3ccccc23)c(OC)c1	nt	-3%	nt	-4%	nt
COc1ccc2cc3[n+](cc2c1OC)CCc1cc2c(cc1-3)OCO2	-2%	?	0.15µM*	-4%	0.23µM*
CC(C)(C)CN1CCC(Oc2cccc(C(=O)N3CCNC(=O)C3(C)C)c2)CC1	9%	7%	12µM*	3%	11%
COc1cc(OC)c2c(-c3ccccc3)cc(=O)oc2c1C(CCN1CCCCC1)c1ccc2c(c1)OCO2 (configuration not stated)	2%	-11%	9.3µM*	0%	?
